Experimental findings from the supplement of paper PMC12819154, “High-throughput peptide-centric local stability assay extends protein–ligand identification to membrane proteins, tissues and bacteria” (Nature Structural & Molecular Biology, 2025) are described below.
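Further: lysate desalted by size exclusion to strip endogenous ATP, peptide intensities built from DIA-NN precursor signals, and peptides missing any value discarded before comparison.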

Compound in this test: Nc1ncnc2c1ncn2[C@@H]1O[C@H](COP(=O)(O)OP(=O)(O)OP(=O)(O)O)[C@@H](O)[C@H]1O [adenosine 5'-triphosphate]
Description: log2 fold change of tryptic peptide abundance, ligand vs vehicle (limited proteolysis) (log2 ratio); higher = more trypsin-susceptible (destabilized). The note with it: ligand concentration: 5 mM; sample: E. coli desalted lysate; replicate design: treated before aliquoting. As to the method: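 HT-PELSA: desalted E. coli K-12 BW25113 lysate (with 12 mM MgCl2) incubated with 5 mM ATP (pH 7) or water for 30 min at 25 C, then a 4 min trypsin pulse at 22 C. Peptides were quantified by DIA-MS (4 replicates). Value is the peptide log2 fold change (treated/control); negative = stabilized. Scale: negative = ligand-stabilized region.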
With “UniProt P03813 (peptide sequence: YTMEQDFYR, peptide start residue: 127)”, the log2 fold change was -0.699. Consider “UniProt P06720 (peptide sequence: CVEQLANWHKELEEYKK, peptide start residue: 299)”, for which the log2 fold change was -1.1.

Turning to “UniProt P28861 (peptide sequence: ETAAGSLTGR, peptide start residue: 175)”, the log2 fold change was -1.31. Next, “UniProt P09373 (peptide sequence: ALIPFGGIK, peptide start residue: 109)”: -0.384; “UniProt P11454 (peptide sequence: IELGEIDR, peptide start residue: 867)”: -1.19; “UniProt P27249 (peptide sequence: VEDLFIIATADRR, peptide start residue: 854)”: 0.328. Next, “UniProt P39342 (peptide sequence: MGPVTEDER, peptide start residue: 387)”: -1.06.

Take “UniProt P37765 (peptide sequence: EIESIIEAGRVSVDGK, peptide start residue: 19)”: the log2 fold change came out at 0.997. As to “UniProt P23865 (peptide sequence: VRLEILPAGK, peptide start residue: 315)”, the log2 fold change came to 1.04. As to “UniProt P52598 (peptide sequence: SCVGEAAATMLR, peptide start residue: 151)”, the log2 fold change is -0.421.

In the case of “UniProt P27240 (peptide sequence: IKDLVVFTDENNSK, peptide start residue: 7)”, the log2 fold change is -0.431.

“UniProt P45579 (peptide sequence: VAAAHAVHNGLTVLPQTEK, peptide start residue: 253)”: the log2 fold change was determined as 0.992. Next, “UniProt Q47129 (peptide sequence: LDADLPMVQLSHR, peptide start residue: 141)”: -1.3; “UniProt P0AC00 (peptide sequence: RYYGGLVEY, peptide start residue: 332)”: -0.478; “UniProt P25742 (peptide sequence: SFTHLAPIHGTHIVER, peptide start residue: 116)”: -1.07.

For the target “UniProt P0AA39 (peptide sequence: NILQSGER, peptide start residue: 198)”, the log2 fold change was -0.653. Next, “UniProt P30014 (peptide sequence: TAVLFCEIVNR, peptide start residue: 190)”: -2.04. Consider “UniProt P25536 (peptide sequence: IVTGIEEQR, peptide start residue: 27)”, for which the log2 fold change was -1.03. The value for “UniProt P30864 (peptide sequence: KIIASPDYISR, peptide start residue: 165)” was 1.32; that for “UniProt P75828 (peptide sequence: YLDIINR, peptide start residue: 246)” was -2.12. For “UniProt P16676 (peptide sequence: LYNGDER, peptide start residue: 345)”, the log2 fold change is 0.414. The value for “UniProt P15373 (peptide sequence: SHAVLTTESK, peptide start residue: 7)” was -0.194; that for “UniProt Q46800 (peptide sequence: LAFGVAAPTPIR, peptide start residue: 215)” was 0.403; that for “UniProt P76268 (peptide sequence: ALQNVDLIR, peptide start residue: 83)” was 0.371.

As for “MurF (peptide sequence: VVALTGSSGK, peptide start residue: 102) (UniProt P11880)”, the log2 fold change was -1.5. Next, “UniProt P37005 (peptide sequence: IVDSQAHLEPATR, peptide start residue: 33)”: -0.548; “UniProt P77739 (peptide sequence: IGWQLELAAEK, peptide start residue: 152)”: -0.651; “UniProt P26612 (peptide sequence: TIHLGENYGNK, peptide start residue: 446)”: 0.945. “UniProt P00350 (peptide sequence: RIDKEGVFHTEWLD, peptide start residue: 455)”: the log2 fold change is -0.396. Next, “UniProt P32157 (peptide sequence: YPVDVYTGK, peptide start residue: 3)”: -0.765; “UniProt P39353 (peptide sequence: EGVIGEILSCHTKR, peptide start residue: 135)”: -0.665. Turning to “UniProt P32131 (peptide sequence: QQHKADQYLDALEQEIVHR, peptide start residue: 78)”, the log2 fold change was determined as 1.02. Take “UniProt Q46857 (peptide sequence: DLADKYGK, peptide start residue: 204)”: the log2 fold change is -0.885.

Regarding “UniProt P31665 (peptide sequence: QEVSQEFAQR, peptide start residue: 262)”, the log2 fold change was -0.678. The value for “UniProt P75915 (peptide sequence: VLGSLYYR, peptide start residue: 10)” was 0.747; that for “UniProt P75728 (peptide sequence: LVIGADGANSQVR, peptide start residue: 160)” was 0.798; that for “UniProt P77252 (peptide sequence: DEPLTLLK, peptide start residue: 148)” was 0.328. The value for “UniProt P07648 (peptide sequence: VKAHLTCLHTR, peptide start residue: 776)” was 1.26; that for “UniProt P03817 (peptide sequence: FGAIGIGSR, peptide start residue: 85)” was 0.339.
